An excerpt weighted towards active compounds, which were near 11% of everything screened.
Sm TGR inh = blocks Schistosoma mansoni thioredoxin glutathione reductase; purified TGR, DTNB reduction, TNB absorbance 405 nm; Potency, µM (titrated, usually from 114 µM), inactives show at the highest dose activity change, negative = inhibition, most hits filed as inhibitors; hit rate 3% among 360,000; AID 485364; note: % is set by controls: 0 for no effect and ±100 for the full control effect; nearly all actives have a fitted effect of over 60% in size
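First, TGR (20 nM dispensed) and NADPH were mixed with compound. Second, a 15 min room-temperature incubation followed. Third, further NADPH and then DTNB were added to start the reaction. Finally, TNB absorbance was monitored kinetically.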
Pf growth 96h = P. falciparum growth inhibition at 96 hour, primary screen for plastid delayed-death inhibitors | P. falciparum luciferase reporter growth, 96 h | Potency, µM (series often up to 28.7 µM), for inactives: top-dose activity change, negative = inhibition, most hits filed as inhibitors | hit rate 6.9% among 320,000; note: % is set by controls: 0 for no effect and ±100 for the full control effect
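Plates of compound plus infected erythrocytes (2% hematocrit, 0.05% parasitemia final) incubate 96 hours, 37 C, 5% CO2. Detection reagent added; reduced luminescence from the parasites' luciferase reporter flags inhibition.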
NS1 inh = influenza NS1 inhibition; Potency, µM (top dose mostly 46.1 µM), inactives show top-dose activity, positive = more growth; hit rate 0.4% among 270,000; calls by dose curve; note: actives are rising curves; nearly all actives have a fitted effect of over 50% in size
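Read-out: OD600 growth recovery of NS1-expressing budding yeast. Cells grown overnight at 30C in -URA glucose medium, washed, resuspended and diluted 1:100 in 2% galactose assay medium, pH 6.0. Same strain lacking NS1 served as positive control.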
AMA1 RON2 block = disrupts binding of P. falciparum AMA1 to RON2; AlphaScreen AMA1-biotinylated RON2 peptide binding; Potency, µM (highest dose often 58.2 µM), without a hit: at the highest dose activity change, negative = inhibition, usual class: inhibitors; hit rate 0.2% among 360,000;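 note: 0% = vehicle wells and -100% = peptide control; nearly all actives have a fitted effect of over 45% in size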
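AMA1 (3D7) with his tag at 25 nM final met compounds first, then biotinylated RON2 peptide at 25 nM; detection used donor plus acceptor beads, 10 µg/mL apiece, read by AlphaScreen after 30 min at room temperature.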
Pf growth 48h = P. falciparum growth inhibition at 48 hours (one generation); P. falciparum luciferase growth in erythrocytes, 48 h; hit rate 5.9% among 310,000; Potency, µM (top dose mostly 28.7 µM), without a hit: top-dose activity change, negative = inhibition, usual class: inhibitors; note: % is set by controls: 0 for no effect and ±100 for the full control effect
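Growth was read as firefly luciferase luminescence after a 48 h, 37 C, 5% CO2 exposure of compounds to reporter-bearing P. falciparum cultures (0.1% parasitemia, 2% hematocrit final) in Albumax-supplemented RPMI 1640.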
The depositor's hits bear a star; [ ] = dose if it differs, or a comment. Unless noted, calls come from the whole dose curve; as a rule, active = well fitted curve in the direction sought with a large enough effect; inconclusive = small, poorly fitted or top-dose-only effect, or another doubt; inactive = no such curve, though single readings can be large; an effect the other way counts as inactive or inconclusive. Potency is the fitted concentration of half-maximal effect.

How did Cc1ccc(CSCC(=O)N2CCN(c3ccccc3)CC2)cc1 do in these assays?
Sm TGR inh: 7%; Pf growth 96h: 4.1µM*; NS1 inh: -12%; AMA1 RON2 block: -13%; Pf growth 48h: -7%

How did COc1cccc(C(=O)N/N=C(/CCC(=O)O)c2ccccc2)c1 do in these assays?
Sm TGR inh: 8%; Pf growth 96h: 5%; NS1 inh: 13%; AMA1 RON2 block: 0%[2.32 µM]; Pf growth 48h: 0%

What do the screens show for `CCOc1ccc(CCNC(=O)c2c3c(nc4ccccc24)C(=O)N(C2CCCCC2)C3)cc1`?
Sm TGR inh: -8%

Results for C=CCn1c(SCc2nc3ccccc3nc2C)nnc1-c1ccoc1C ?
Sm TGR inh: 45µM*; Pf growth 96h: 7%; NS1 inh: 2%; AMA1 RON2 block: 6%; Pf growth 48h: inconclusive

Results for O=S(=O)(c1ccc2nc(-c3ccccc3)[nH]c2c1)N1CCN(c2ccc(Cl)cc2)CC1 ?
Sm TGR inh: -5%; Pf growth 96h: inconclusive; NS1 inh: 14%; AMA1 RON2 block: -20%; Pf growth 48h: 12µM*

Results for CN(Cc1ccccc1)C(=O)CCC1CCN(C(=O)CCC(F)(F)F)CC1 ?
Sm TGR inh: 1%; Pf growth 96h: 1%; NS1 inh: -14%; AMA1 RON2 block: 12%; Pf growth 48h: 12%

How did CC(=O)OC1C[C@H](O[C@@H]2C(O)C[C@H](O[C@@H]3C(O)C[C@@H](OC4CC[C@]5(C)C(CCC6C5CC(O)[C@@]5(C)C(C7=CC(=O)OC7)CC[C@@]65O)C4)OC3C)OC2C)O[C@H](C)[C@H]1O[C@H]1OC(CO)C(O)C(O)C1O (stereo not given in full) do in these assays?
Pf growth 96h: 4.8µM*; Pf growth 48h: 8.5µM*

How did COc1cccc(/C=N/NC(=S)NC2CC3CC2C2C=CCC32)c1O (stereo not given) do in these assays?
Sm TGR inh: -2%; Pf growth 96h: 1.3µM*; NS1 inh: -1%; AMA1 RON2 block: 35%; Pf growth 48h: 2.3µM*

Results for CCC(C)N1C(=O)c2ccccc2C1C(=O)NC1CCCCCC1 (stereo not given) ?
Sm TGR inh: 8%; Pf growth 96h: inconclusive; NS1 inh: -2%; AMA1 RON2 block: -2%; Pf growth 48h: 0%

How did CCOP(=O)(OCC)C(Nc1cccc(C(F)(F)F)c1)c1ccc(F)cc1 (stereo not given) do in these assays?
Sm TGR inh: -14%; Pf growth 96h: inconclusive; NS1 inh: -24%; AMA1 RON2 block: 10%; Pf growth 48h: inconclusive

Results for C[C@@H]1C[C@@H]2OC(=O)[C@]3(C)[C@H]2[C@@H](OC3(C)O)[C@]2(C)C(=O)C=C[C@H]12 (stereo not given in full) ?
Sm TGR inh: inconclusive; Pf growth 96h: inconclusive; NS1 inh: 2%; AMA1 RON2 block: -1%; Pf growth 48h: 13µM*

What do the screens show for `CCOc1ccc(S(=O)(=O)N2CCC(C(=O)NCc3cccnc3)CC2)cc1`?
Sm TGR inh: -10%; Pf growth 96h: inconclusive; NS1 inh: 3%; AMA1 RON2 block: -10%; Pf growth 48h: -27%

Results for Cc1ccc2nc(Cl)c(-c3ccccc3)cc2c1 ?
AMA1 RON2 block: 8%

Results for Cc1ccc(C(=O)CCNc2ccc(Cl)cc2)o1 ?
Sm TGR inh: -32%; Pf growth 96h: 10µM*; NS1 inh: -13%; AMA1 RON2 block: -3%

How did Cc1cc(N2CCCC2)ccc1NC(=O)COc1ccccc1 do in these assays?
Sm TGR inh: 18µM*; Pf growth 96h: inconclusive; AMA1 RON2 block: -16%; Pf growth 48h: 15µM*

What do the screens show for `COCCNC(=O)Cn1nc(-c2ccccc2OC)ccc1=O`?
Sm TGR inh: -3%; Pf growth 96h: 66%; NS1 inh: 3%; AMA1 RON2 block: 3%; Pf growth 48h: 10%

What do the screens show for `CC(C)C[C@H](NC(=O)c1[nH]cnc1C(=O)N[C@@H](Cc1ccccc1)C(=O)OC(C)(C)C)C(=O)OCc1ccccc1`?
Sm TGR inh: -2%; Pf growth 96h: 95%; NS1 inh: inconclusive; AMA1 RON2 block: 93%; Pf growth 48h: inconclusive

How did Cc1cc(Cn2nnc3ccccc32)c(O)c(C(C)(C)C)c1 do in these assays?
Sm TGR inh: 0%; Pf growth 96h: inconclusive; AMA1 RON2 block: -2%; Pf growth 48h: 12µM*

How did COc1ccc(CNC(=O)CN2C(=O)C3C4C=CC(C4)C3C2=O)cc1 (stereo not given) do in these assays?
Sm TGR inh: -4%; Pf growth 96h: inconclusive; AMA1 RON2 block: 0%; Pf growth 48h: 23%

How did CCn1cc(C(=O)NCCc2ccc(OC)c(OC)c2)c(=O)c2cc(S(=O)(=O)N3CCC(C)CC3)ccc21 do in these assays?
Sm TGR inh: 7%

Screening data as filed in PubChem.
